D1 allo mod: allosteric modulators of human D1 dopamine receptor; P21728; actives 5.9% (n = 58,000); B-score at 10 µM; HEK293 D1, CRE-luciferase, dopamine EC30 potentiation; actives deviate in either direction;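 active means luminescence count or its row- and column-corrected plate score outside the 99.7% band of the plate's sample wells, on either side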
CYP2C19 inhib: blocks human cytochrome P450 2C19 | inhibition, % at 5 µM | AID 778 | CYP2C19 Supersomes, luciferin-H EGE luminescence, 30 min | actives 21% (n = 96,000) | P33261;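 active means CYP2C19 inhibition above a set limit at 5 µM in the primary screen, cut at about 50% in these data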
Target sequence (P33261 whole entry, looked up): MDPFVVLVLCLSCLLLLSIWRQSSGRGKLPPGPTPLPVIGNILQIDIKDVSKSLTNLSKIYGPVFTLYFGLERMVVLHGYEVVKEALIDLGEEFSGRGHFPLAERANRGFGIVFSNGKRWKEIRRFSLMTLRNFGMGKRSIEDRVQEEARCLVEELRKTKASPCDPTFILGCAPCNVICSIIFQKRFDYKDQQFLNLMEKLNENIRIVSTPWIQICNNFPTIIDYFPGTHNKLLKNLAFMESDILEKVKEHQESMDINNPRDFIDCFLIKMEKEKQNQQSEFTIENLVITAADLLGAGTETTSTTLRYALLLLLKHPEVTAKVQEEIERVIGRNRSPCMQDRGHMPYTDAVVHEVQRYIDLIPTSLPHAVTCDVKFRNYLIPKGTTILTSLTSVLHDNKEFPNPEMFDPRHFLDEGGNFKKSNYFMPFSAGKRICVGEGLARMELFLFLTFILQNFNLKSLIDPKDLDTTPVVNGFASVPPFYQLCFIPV
CYP2C9 act: activators of human CYP2C9 | recombinant CYP2C9, luciferin-H conversion, luminescence; active compounds read high; factor 1 = untreated enzyme, 0 = blocked | activation factor at 5 µM | actives 1.4% (n = 96,000) | AID 1024;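 active means activation factor of 2 or more for CYP2C9 at a 5 µM dose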
CYP2C9 inh: human CYP2C9 inhibition; P11712; CYP2C9 Supersomes, luciferin-H conversion, luminescence; inhibition, % at 5 µM; actives 20% (n = 96,000); AID 777;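 active means blocking of liver enzyme CYP2C9 beyond about 50% at 5 µM, limit read from the data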
CYP2C19 activ: activators of human cytochrome P450 2C19; AID 1025; 96,000 tested, under 10 active; activation factor at 5 µM; recombinant CYP2C19, luciferin-H EGE luminescence; active compounds read high; 0 = fully inhibited enzyme, 1 = untreated enzyme;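 active means activation factor of at least 2 at 5 µM in the primary screen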
DAT uptake mod: modulates human dopamine transporter uptake under cocaine | LLC-PK1 hDAT cells, [14C]-dopamine uptake with cocaine IC80; actives deviate in either direction | actives 1.3% (n = 110,000) | Q01959 | B-score at 10 µM | AID 449768;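 active means Z score or B-score, a plate-position-corrected score, falls beyond the plate's 99.7% confidence bounds, in either direction; inactive means both scores lie inside the 99.7% bounds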
D1 PAM confirm: D1 receptor (human) allosteric modulation, confirmed | shares compounds with D1 allo mod | HEK293 D1 CRE-luciferase, dopamine EC30 potentiation; active compounds read high | luminescence at 10 µM | actives 88% (n = 2,200) | AID 642;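 active means luminescence in either of two replicates above the same-plate mean plus 3 SD of the low-dose dopamine control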
D1 ag no DA: activates D1 CRE-luciferase signal without dopamine present | shares compounds with D1 allo mod | HEK293 D1 CRE-luciferase, luminescence, no dopamine; active compounds read high | luminescence at 10 µM | actives 0.8% (n = 1,900); in the data active means luminescence above about 3900
Isoprot counter: counter-screen for D1 modulators: isoproterenol response in HEK293 cells; AID 647; HEK293 D1 CRE-luciferase, isoproterenol EC30 counter-screen; actives 63% (n = 2,200); shares compounds with D1 allo mod; calls only at 10 µM;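 active means luminescence in either replicate above plate mean of wells with a partly effective reference agonist dose plus 3 SD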;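 further: isoproterenol raises cAMP through native beta-adrenoceptor Gs so signal bypasses D1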
Numbers stand for hits; - = inactive; . = no result given; + = active, no number. Rows were chosen to be rich in hits. Some 28% of all compounds tested hit in one or more screens of this group.

SMILES | D1 allo mod | CYP2C19 inhib | CYP2C9 act | CYP2C9 inh | CYP2C19 activ | DAT uptake mod | D1 PAM confirm | D1 ag no DA | Isoprot counter
NC(=O)c1ccc(Br)c(S(=O)(=O)N2CCCCC2)c1 | - | - | - | - | - | - | . | . | .
CCc1nn(CCCC(=O)N2CCc3ccccc3C2)c(=O)c2cc3occc3n12 | 2.87 | 79.7 | - | - | - | - | 10688 | - | -
Cc1cc(C)nc(SCC(=O)Nc2ccc(S(=O)(=O)NCCO)cc2)n1 | . | - | - | - | - | - | . | . | .
O=C(Nc1sc2c(c1C(=O)NCc1cccnc1)CCCC2)c1ccco1 | 11.8 | 78.5 | - | 95.0 | - | - | 17940 | - | +
CC(C)N1C(=O)CC2(CC[N+](C)(CCOC(=O)C(c3ccccc3)c3ccccc3)CC2)C1=O (stereo unspecified) | . | - | - | - | - | - | . | . | .
Clc1ccccc1-c1nnc2sc(-c3cccs3)nn12 | 11 | - | - | 61 | - | - | 14324 | - | +
COc1ccc(-c2ccc(SCC(=O)N3CCOCC3)nn2)cc1OC | 12.4 | - | - | - | - | - | 27680 | - | +
O=c1c2ccccc2oc2cc(-c3ccc4[nH]ccc4c3)ccc12 | . | . | . | . | . | - | . | . | .
C=C1CCN([C@@H](CC(C)C)C(=O)N2CCCC2)S(=O)(=O)c2ccccc21 | . | . | . | . | . | - | . | . | .
N#CC1=C(N)C(C#N)(C#N)C(c2ccc[nH]2)C2CCCC=C12 (stereo unspecified) | 2.8 | - | - | - | - | - | - | - | -
COC(=O)c1ccc(CSc2ncnc3ccccc23)o1 | 4.5 | 70 | - | - | - | - | 9672 | . | +
CC(C)C1Cc2c(C#N)c(N)n(C)c(=S)c2CO1 (stereo unspecified) | 9.8 | - | - | - | - | - | 11952 | - | +
COc1ccc(NC(=O)c2ccc3c(c2)OCO3)cc1Cl | - | - | - | - | - | - | . | . | .
COc1ccc(S(=O)(=O)N2CCCCCC2)cc1C(=O)OCc1c(C)noc1C | 4.3 | 50 | - | 86 | - | - | 9164 | - | +
Nc1[nH]nc2nc(N3CCOCC3)nc(-c3ccccc3)c12 | 9.8 | - | - | - | - | - | 13488 | . | +
COc1nc(NCc2ccco2)nc(N2CCC(C)CC2)n1 | 10 | - | - | - | - | - | 15736 | - | +
CC(C)Cn1c(=O)c2c(c3ccccc31)OC(C)C(=O)N2 (stereo unspecified) | 4.2 | . | . | . | . | - | 7512 | - | -
CCCNC(=O)COc1ncnc2sc(C)c(C)c12 | . | - | - | - | - | - | . | . | .
C=CCOC(=O)C1=C[C@@H](c2csc3ccccc23)C[C@@H](OCCCCO)O1 | . | . | . | . | . | - | . | . | .
C/C(=C\C(=O)C(F)(F)F)Nc1ccc(C(F)(F)F)cc1 | . | - | - | - | - | - | . | . | .
CCn1c2ccccc2c2nc3cc(S(=O)(=O)N4CCOCC4)ccc3nc21 | 6.5 | - | - | 85 | - | . | 15708 | - | +
C1CCC(c2nn3c(-c4n[nH]c5c4CCC5)nnc3s2)CC1 | 6.3 | 87 | - | - | - | - | 15420 | - | -
Cc1cccc(C2CC(c3ccccc3)Nc3nc(N)nn32)c1 (stereo unspecified) | 18 | - | - | - | - | - | 16344 | - | +
CC(CNC(=O)C(=O)NC(C)CCc1ccccc1)Cc1ccccc1 (stereo unspecified) | . | - | - | - | - | - | . | . | .
C=C(CC1([C@@H](NP(=O)(c2ccccc2)c2ccccc2)[C@H]2C[C@@H]2CCCC)CC1)c1ccccc1 | . | . | . | . | . | - | . | . | .
SMILES | D1 allo mod | CYP2C19 inhib | CYP2C9 act | CYP2C9 inh | CYP2C19 activ | DAT uptake mod | D1 PAM confirm | D1 ag no DA | Isoprot counter
CCCCCn1c(SC(C)C(C)=O)nc2c1c(=O)[nH]c(=O)n2C (stereo unspecified) | 8 | - | - | - | - | - | 20968 | - | +
Cc1ccc(C(=O)Nc2ccc3c(c2)ncn3C)cc1 | - | - | - | - | - | - | . | . | .
O=C(NC1(C(F)(F)F)C(=O)Nc2c1c(=O)[nH]c(=O)n2Cc1ccco1)C1CCCCC1 (stereo unspecified) | - | - | - | - | - | - | . | . | .
COC(=O)c1ccc(S(=O)(=O)N2CCCCCC2)cc1 | - | - | - | - | - | - | . | . | .
COc1cccc(Cn2nnc(C(=O)NCc3ccccc3Cl)c2N)c1 | 6.8 | - | 2.9 | - | - | - | 16056 | - | +
CCOCCOC(=O)C1=C(C)Nc2ccc(C)cc2S1 | 3.89 | 91.2 | - | 71.2 | - | - | 7892 | - | -
O=C(NCCNS(=O)(=O)c1ccccc1Cl)c1cc(OCC(F)(F)F)ccc1OCC(F)(F)F | . | - | - | - | - | - | . | . | .
Cc1cc(Br)c2c(c1)=C(c1sc(N3CCCCCC3)nc1O)C(=O)N=2 | 6 | - | - | - | - | - | 18480 | - | -
CCc1ccc(NC(=O)C2C3C=CC(C4CC34)C2C(=O)O)cc1 (stereo unspecified) | . | . | . | . | . | - | . | . | .
CCCn1nnc(NC(=O)c2cc3ccccc3o2)n1 | - | - | - | - | - | - | . | . | .
CCCC(c1nnnn1C1CCCC1)N1CCN(C(=O)c2ccco2)CC1 (stereo unspecified) | 3.44 | - | - | - | - | - | - | - | -
C/C(CC(=O)Nc1ccccn1)=N\NC(=O)Cc1cccc2ccccc12 | . | - | - | - | - | - | . | . | .
CCc1nc(C)c(C#N)c2cc(OC)c(OC)cc12 | 4.4 | - | - | - | - | - | 11084 | - | +
Clc1ccccc1-c1nn2c(-c3ccncc3)nnc2s1 | 4.9 | 78 | - | 74 | - | - | 7940 | - | -
COc1ccc(C(=O)CSc2cc(C)nc3nc(C)nn23)cc1OC | 5.13 | - | - | - | - | - | 9832 | . | +
N#Cc1sc2nc3c(c(-c4ccco4)c2c1N)CCCC3 | 9.6 | - | - | - | - | - | 12060 | - | +
COc1ccccc1CNC(=O)c1oc2ccc(S(=O)(=O)N3CCCC3)cc2c1C | 30 | - | - | 73 | - | - | 19660 | - | +
Cc1ccccc1N1CCN(C(=O)CCN2C(=O)c3ccccc3C2=O)CC1 | . | - | - | - | - | - | . | . | .
COc1ccc(C2C(C(=O)NCC3CCCO3)c3cc(OC)c(OC)cc3C(=O)N2C)cc1OC (stereo unspecified) | - | - | - | - | - | - | . | . | .
c1ccc(-c2nc[nH]c2-c2ccccc2)cc1 | 4.9 | - | - | - | - | - | 13428 | - | -
COc1ccc(OC)c(C(=O)CSc2nnc(-c3ccc(OC)c(OC)c3)o2)c1 | - | - | - | - | - | - | . | . | .
CC(C)Sc1nc2c(cnn2-c2ccccc2)c(=O)[nH]1 | 15 | - | - | - | - | - | 15608 | - | +
CCc1ccc2[nH]c(=O)c(C(c3nnnn3Cc3ccccc3)N3CCOCC3)cc2c1 (stereo unspecified) | - | - | - | - | - | - | . | . | .
Cc1ccc(-n2ncc3c(=O)[nH]c(SC(C)C)nc32)cc1 | 17.5 | - | - | - | - | - | 12920 | - | +

High-throughput results as filed in PubChem BioAssay.
